Common to all, as to test: DAPPL (digital affinity profiling via proximity ligation, sequencing); 10 mM Tris-HCl pH 7.5, 50 mM NaCl, 1 mM DTT, 4% glycerol, room temperature, 30 min; GST-TFs on glutathione beads, 16-mer random dsDNA library, 0.1% formaldehyde crosslink after washing; high values mean tight binding
In test [1] the target is T1, FLI1 (Homo sapiens, UniProt Q01543 1-452).
T1 sequence: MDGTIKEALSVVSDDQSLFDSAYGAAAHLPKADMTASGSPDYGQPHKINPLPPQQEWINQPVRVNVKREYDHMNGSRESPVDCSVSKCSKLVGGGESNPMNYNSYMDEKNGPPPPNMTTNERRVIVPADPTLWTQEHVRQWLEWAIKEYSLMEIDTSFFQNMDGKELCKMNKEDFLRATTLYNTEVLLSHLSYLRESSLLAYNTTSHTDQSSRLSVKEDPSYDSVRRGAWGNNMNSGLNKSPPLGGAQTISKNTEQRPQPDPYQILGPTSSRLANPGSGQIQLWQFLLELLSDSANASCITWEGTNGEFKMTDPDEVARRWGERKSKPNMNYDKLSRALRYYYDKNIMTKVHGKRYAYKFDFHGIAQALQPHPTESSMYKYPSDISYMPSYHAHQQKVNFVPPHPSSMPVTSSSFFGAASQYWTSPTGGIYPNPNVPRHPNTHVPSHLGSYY
Conditions: protein: recombinant; tags: N-terminal GST; dsDNA, one strand shown. Summed up:
(§1)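 Pools were built from human transcription factors expressed in yeast as GST fusions, captured on glutathione beads and DNA-barcoded, along with a tag-only sample. Incubation with 200 nmole of a 16-mer random double-stranded DNA library lasted 30 min at room temperature in Tris/NaCl/DTT/glycerol buffer, and was followed by washing, 0.1% formaldehyde crosslinking, proximity ligation, PCR amplification and Illumina NextSeq500 sequencing. Binding signal is the quotient of each hexamer's read frequency for a factor and its frequency for the tag-only sample.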

Test [2] addresses T2, ELK3 (Homo sapiens, UniProt P41970 1-407).
T2 sequence: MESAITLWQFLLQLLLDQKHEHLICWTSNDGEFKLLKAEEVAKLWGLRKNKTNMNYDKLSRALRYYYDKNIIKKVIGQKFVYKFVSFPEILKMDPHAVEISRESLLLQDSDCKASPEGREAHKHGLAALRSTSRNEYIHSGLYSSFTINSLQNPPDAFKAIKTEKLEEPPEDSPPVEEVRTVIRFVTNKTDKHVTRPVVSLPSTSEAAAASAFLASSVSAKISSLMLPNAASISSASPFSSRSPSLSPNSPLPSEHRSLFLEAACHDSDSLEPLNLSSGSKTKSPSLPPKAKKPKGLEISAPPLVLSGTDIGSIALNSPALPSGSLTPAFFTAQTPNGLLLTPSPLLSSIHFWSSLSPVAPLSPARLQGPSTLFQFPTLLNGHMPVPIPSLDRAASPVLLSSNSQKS
Conditions: protein: recombinant; tags: N-terminal GST; dsDNA, one strand shown. Summed up:
as §1

For test [3], the target named is T3, FEV (Homo sapiens, UniProt Q99581 1-238).
T3 sequence: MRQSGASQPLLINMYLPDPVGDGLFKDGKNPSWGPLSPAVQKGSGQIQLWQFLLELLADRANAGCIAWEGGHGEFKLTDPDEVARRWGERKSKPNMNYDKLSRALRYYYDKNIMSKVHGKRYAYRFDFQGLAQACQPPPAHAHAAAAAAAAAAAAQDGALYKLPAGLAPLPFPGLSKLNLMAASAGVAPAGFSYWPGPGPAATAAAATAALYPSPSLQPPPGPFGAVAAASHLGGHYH
Conditions: protein: recombinant; tags: N-terminal GST; dsDNA, one strand shown. The essentials: as §1

The target in test [4] is HSF1 (Homo sapiens, UniProt Q00613 1-529). The following applies: protein: recombinant; tags: N-terminal GST; chain copies: 3; dsDNA, one strand shown. The essentials: as §1
Test [5] deals with T4, ETV2 (Homo sapiens, UniProt O00321 1-342).
T4 sequence: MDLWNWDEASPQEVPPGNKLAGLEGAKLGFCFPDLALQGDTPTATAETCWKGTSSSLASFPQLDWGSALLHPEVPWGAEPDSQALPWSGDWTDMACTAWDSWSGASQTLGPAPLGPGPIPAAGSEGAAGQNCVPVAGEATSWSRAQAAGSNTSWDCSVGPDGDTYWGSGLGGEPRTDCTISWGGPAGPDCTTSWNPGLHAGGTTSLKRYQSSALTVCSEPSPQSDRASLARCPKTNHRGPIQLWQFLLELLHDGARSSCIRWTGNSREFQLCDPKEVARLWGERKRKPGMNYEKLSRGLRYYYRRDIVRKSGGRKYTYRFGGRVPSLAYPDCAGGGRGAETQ
Conditions: protein: recombinant; tags: N-terminal GST; dsDNA, one strand shown. The essentials:
as §1

Test [6] addresses CRX (Homo sapiens, UniProt O43186 1-299). Conditions: protein: recombinant; tags: N-terminal GST; dsDNA, one strand shown. Summed up: as §1
The target in test [7] is T5, ELF5 (Homo sapiens, UniProt Q9UKW6-2 1-255).
T5 sequence: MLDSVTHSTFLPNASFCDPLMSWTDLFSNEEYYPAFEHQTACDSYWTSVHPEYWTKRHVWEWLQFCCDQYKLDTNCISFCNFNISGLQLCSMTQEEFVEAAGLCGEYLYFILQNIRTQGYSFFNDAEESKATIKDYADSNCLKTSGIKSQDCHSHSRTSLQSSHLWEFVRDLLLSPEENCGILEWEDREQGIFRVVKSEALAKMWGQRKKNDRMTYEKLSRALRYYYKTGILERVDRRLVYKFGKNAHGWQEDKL
The following applies: protein: recombinant; tags: N-terminal GST; dsDNA, one strand shown. The essentials:
as §1

HSF1, sequence (Q00613 whole entry): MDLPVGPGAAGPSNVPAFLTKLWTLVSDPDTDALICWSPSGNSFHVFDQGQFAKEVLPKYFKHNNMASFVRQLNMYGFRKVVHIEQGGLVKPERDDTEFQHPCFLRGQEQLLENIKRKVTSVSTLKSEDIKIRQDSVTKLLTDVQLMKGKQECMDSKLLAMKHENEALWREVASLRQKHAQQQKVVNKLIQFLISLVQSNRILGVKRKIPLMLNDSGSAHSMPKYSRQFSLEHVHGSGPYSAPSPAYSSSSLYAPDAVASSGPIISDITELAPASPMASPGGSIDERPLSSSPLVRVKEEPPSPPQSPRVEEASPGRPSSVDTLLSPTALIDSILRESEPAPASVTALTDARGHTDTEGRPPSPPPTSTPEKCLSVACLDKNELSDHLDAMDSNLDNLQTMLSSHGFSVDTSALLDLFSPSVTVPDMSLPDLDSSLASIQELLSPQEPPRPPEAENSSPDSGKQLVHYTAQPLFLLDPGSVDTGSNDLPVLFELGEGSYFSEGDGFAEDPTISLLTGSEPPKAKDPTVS
CRX, sequence (O43186 whole entry): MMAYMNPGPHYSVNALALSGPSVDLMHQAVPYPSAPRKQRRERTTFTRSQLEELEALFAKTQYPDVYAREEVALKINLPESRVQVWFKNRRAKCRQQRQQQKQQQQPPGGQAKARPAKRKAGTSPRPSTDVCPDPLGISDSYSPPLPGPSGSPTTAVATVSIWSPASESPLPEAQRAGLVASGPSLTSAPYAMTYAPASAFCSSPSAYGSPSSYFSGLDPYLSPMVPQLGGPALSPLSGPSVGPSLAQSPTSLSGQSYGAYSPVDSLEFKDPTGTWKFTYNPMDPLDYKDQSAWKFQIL

Consider ATAAGA, for which the binding signal is 1.02 fold enrichment (6-mer frequency, TF over GST control) in test [1]; 1.13 fold enrichment (6-mer frequency, TF over GST control) in test [2]; 1.01 fold enrichment (6-mer frequency, TF over GST control) in test [3]; 1.54 fold enrichment (6-mer frequency, TF over GST control) in test [4]; 1.03 fold enrichment (6-mer frequency, TF over GST control) in test [5]; 1.97 fold enrichment (6-mer frequency, TF over GST control) in test [6]. The binding signal in test [7] is 1.02 fold enrichment (6-mer frequency, TF over GST control).

In the case of CGTTTA, the binding signal in test [1] was 1.08 fold enrichment (6-mer frequency, TF over GST control); in test [2] it was 1.12 fold enrichment (6-mer frequency, TF over GST control); in test [3], 1.09 fold enrichment (6-mer frequency, TF over GST control); in test [4] it was 1.06 fold enrichment (6-mer frequency, TF over GST control); in test [5] it was 1.03 fold enrichment (6-mer frequency, TF over GST control); in test [6], 1.19 fold enrichment (6-mer frequency, TF over GST control). In addition, the binding signal in test [7] is 1.07 fold enrichment (6-mer frequency, TF over GST control).

As to TGATTA, the binding signal in test [1] was 1.07 fold enrichment (6-mer frequency, TF over GST control); in test [2] it was 1.07 fold enrichment (6-mer frequency, TF over GST control); in test [4], 1.58 fold enrichment (6-mer frequency, TF over GST control); in test [5], 1.07 fold enrichment (6-mer frequency, TF over GST control); in test [6], 2.23 fold enrichment (6-mer frequency, TF over GST control); in test [7], 1.03 fold enrichment (6-mer frequency, TF over GST control).

With TCAATC, the binding signal in test [1] is 1.08 fold enrichment (6-mer frequency, TF over GST control); in test [4], 1.13 fold enrichment (6-mer frequency, TF over GST control); in test [5], 1.13 fold enrichment (6-mer frequency, TF over GST control); in test [6], 1.33 fold enrichment (6-mer frequency, TF over GST control).

On to AGTCTC, for which the binding signal in test [1] is 1.04 fold enrichment (6-mer frequency, TF over GST control); in test [2], 1.03 fold enrichment (6-mer frequency, TF over GST control); in test [4] it was 1 fold enrichment (6-mer frequency, TF over GST control).

As to TGAAGA, the binding signal in test [1] was 1 fold enrichment (6-mer frequency, TF over GST control); in test [2], 1.03 fold enrichment (6-mer frequency, TF over GST control); in test [4] it was 1.09 fold enrichment (6-mer frequency, TF over GST control); in test [6], 1 fold enrichment (6-mer frequency, TF over GST control).

As for TAAGGG, the binding signal in test [1] was 1.01 fold enrichment (6-mer frequency, TF over GST control); in test [2], 1.04 fold enrichment (6-mer frequency, TF over GST control); in test [3], 1 fold enrichment (6-mer frequency, TF over GST control); in test [4], 1.12 fold enrichment (6-mer frequency, TF over GST control); in test [6], 1.49 fold enrichment (6-mer frequency, TF over GST control); in test [7], 1.06 fold enrichment (6-mer frequency, TF over GST control).

GCCCGA: the binding signal in test [1] was 1.12 fold enrichment (6-mer frequency, TF over GST control); in test [3] it was 1.07 fold enrichment (6-mer frequency, TF over GST control); in test [4] it was 1.1 fold enrichment (6-mer frequency, TF over GST control).

Take CCCCAG: the binding signal in test [1] was 1.07 fold enrichment (6-mer frequency, TF over GST control); in test [4], 1.03 fold enrichment (6-mer frequency, TF over GST control); in test [5], 1.04 fold enrichment (6-mer frequency, TF over GST control).

Consider GATCTA, for which the binding signal is 1.12 fold enrichment (6-mer frequency, TF over GST control) in test [1]; 1.12 fold enrichment (6-mer frequency, TF over GST control) in test [2]; 1.41 fold enrichment (6-mer frequency, TF over GST control) in test [4]; 1.11 fold enrichment (6-mer frequency, TF over GST control) in test [5]; 1.41 fold enrichment (6-mer frequency, TF over GST control) in test [6]; 1.05 fold enrichment (6-mer frequency, TF over GST control) in test [7].

Consider AGATCT, for which the binding signal is 1.06 fold enrichment (6-mer frequency, TF over GST control) in test [1]; 1.07 fold enrichment (6-mer frequency, TF over GST control) in test [2]; 1.47 fold enrichment (6-mer frequency, TF over GST control) in test [4]; 1.11 fold enrichment (6-mer frequency, TF over GST control) in test [5]; 1.33 fold enrichment (6-mer frequency, TF over GST control) in test [6].

Turning to TCTAGA, the binding signal was 1.05 fold enrichment (6-mer frequency, TF over GST control) in test [1]; 1.18 fold enrichment (6-mer frequency, TF over GST control) in test [2]; 6.17 fold enrichment (6-mer frequency, TF over GST control) in test [4]; 2.19 fold enrichment (6-mer frequency, TF over GST control) in test [6].

In the case of GCCGCT, the binding signal in test [1] was 1.09 fold enrichment (6-mer frequency, TF over GST control); in test [2], 1.06 fold enrichment (6-mer frequency, TF over GST control); in test [3] it was 1.05 fold enrichment (6-mer frequency, TF over GST control); in test [6] it was 1.02 fold enrichment (6-mer frequency, TF over GST control); in test [7], 1.03 fold enrichment (6-mer frequency, TF over GST control).

In the case of GCACCT, the binding signal in test [1] is 1.07 fold enrichment (6-mer frequency, TF over GST control); in test [2] it was 1.05 fold enrichment (6-mer frequency, TF over GST control); in test [3], 1.04 fold enrichment (6-mer frequency, TF over GST control); in test [5], 1.25 fold enrichment (6-mer frequency, TF over GST control).

As for TCAGAT, the binding signal in test [1] was 1.01 fold enrichment (6-mer frequency, TF over GST control); in test [4], 1.21 fold enrichment (6-mer frequency, TF over GST control); in test [5] it was 1.08 fold enrichment (6-mer frequency, TF over GST control); in test [6], 1.45 fold enrichment (6-mer frequency, TF over GST control); in test [7], 1 fold enrichment (6-mer frequency, TF over GST control).

ACTTGA: the binding signal in test [1] is 1.1 fold enrichment (6-mer frequency, TF over GST control); in test [5], 1.13 fold enrichment (6-mer frequency, TF over GST control).

For CATTGC, the binding signal in test [1] was 1.22 fold enrichment (6-mer frequency, TF over GST control); in test [2], 1.15 fold enrichment (6-mer frequency, TF over GST control); in test [3], 1.04 fold enrichment (6-mer frequency, TF over GST control); in test [5] it was 1.3 fold enrichment (6-mer frequency, TF over GST control).

As to ACAGCC, the binding signal was 1 fold enrichment (6-mer frequency, TF over GST control) in test [1]; 1.02 fold enrichment (6-mer frequency, TF over GST control) in test [3]; 1.05 fold enrichment (6-mer frequency, TF over GST control) in test [5]; 1.03 fold enrichment (6-mer frequency, TF over GST control) in test [7].

As to CGCCAT, the binding signal is 1.08 fold enrichment (6-mer frequency, TF over GST control) in test [1] and 1.03 fold enrichment (6-mer frequency, TF over GST control) in test [7].

As to TGGTTG, the binding signal in test [1] is 1.04 fold enrichment (6-mer frequency, TF over GST control); in test [2], 1.03 fold enrichment (6-mer frequency, TF over GST control); in test [7] it was 1 fold enrichment (6-mer frequency, TF over GST control).

With TTGGAT, the binding signal in test [1] was 1.02 fold enrichment (6-mer frequency, TF over GST control); in test [3], 1 fold enrichment (6-mer frequency, TF over GST control); in test [4] it was 1.21 fold enrichment (6-mer frequency, TF over GST control); in test [6], 1.39 fold enrichment (6-mer frequency, TF over GST control).

As for ATTCGG, the binding signal in test [1] was 1.01 fold enrichment (6-mer frequency, TF over GST control); in test [4], 1.11 fold enrichment (6-mer frequency, TF over GST control).

The values above are taken from publication PMC7862700, “An all-to-all approach to the identification of sequence-specific readers for epigenetic DNA modifications on cytosine”.
